# Reference: PubChem BioAssay (Tox21)
# Several values for one entry are separate records, joined by “and”; a condition that tells them apart may be missing. Equal entries are not always repeated. Values without a mark were called inactive. Records with an inconclusive call do not appear. Where a call stands in place of a potency, no number is given. Activity calls are given as the source filed them. The call rests on the fitted dose curve; in most records, active means well fitted curve in the direction sought with a large enough effect in the repeat runs; inconclusive means weak or mixed curves; inactive means no such curve, though single readings can be large; an effect the other way counts as inactive or inconclusive.
# Legend:
# [1] = Human pregnane X receptor (PXR) small molecule agonists, qHTS cell viability counter screen (AID 1346977); further: nearly all actives have a fitted effect of over 50% in size; further: potency means the concentration at half of the fitted maximal effect
# In short: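 Same-well viability read: CellTiter-Fluor added after 23 hr compound exposure, fluorescence measured 1 hr later. Cells were PXR-Luc HepG2 seeded at 2,000/well in 5% charcoal-stripped FBS medium, rested 5 hr before dosing at 37 C.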
# [2] = Caspase-3/7 induction in CHO-K1 cells by small molecules, qHTS assay (AID 1346980); further: nearly all actives have a fitted effect of over 15% in size
# In short: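 Wild-type CHO-K1 cells exposed to compounds for 17hr at 37 C, 5% CO2. Caspase-3/7 activity then measured by Caspase-Glo 3/7 luminescence after 30min at room temperature.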
# [3] = target: Nuclear receptor subfamily 1 group I member 2 (Homo sapiens) (UniProt O75469); assay: Human pregnane X receptor (PXR) small molecule agonists, qHTS assay (AID 1346982); further: nearly all actives have a fitted effect of over 35% in size; further: potency means the concentration at half of the fitted maximal effect
# In short: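 Stable HepG2 line reporting PXR-mediated CYP3A4 expression via luciferase. Treatment: 24 hr with compounds in DMSO at 37 C. Detection: ONE-Glo luminescence.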
# [4] = target: Cytochrome P450 2C19 (Homo sapiens) (UniProt P33261); assay: Cytochrome P450 Family 2 Subfamily C Member 19 (CYP2C19) small molecule antagonists: luciferase reporter qHTS assay (AID 1671197); further: nearly all actives have a fitted effect of over 65% in size; further: potency means the concentration at half of the fitted maximal effect
# In short: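 First, compounds are pinned into enzyme-substrate mix and held 10 min at room temperature. Second, NADPH regeneration solution is added and plates incubate 1 h at 37C. Third, detection reagent is added and luminescence read after 20 min.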
# [5] = target: Cytochrome P450 2C9 (Homo sapiens) (UniProt P11712); assay: Cytochrome P450 Family 2 Subfamily C Member 9 (CYP2C9) small molecule antagonists: luciferase reporter qHTS assay (AID 1671198); further: nearly all actives have a fitted effect of over 50% in size; further: potency means the concentration at half of the fitted maximal effect
# In short: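 P450-Glo proluciferin substrate with CYP2C9 enzyme; 10 min RT preincubation, then NADPH regeneration 1 h at 37C; luciferin detection reagent 20 min RT, luminescence in relative luminescence units.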
# [6] = target: Cytochrome P450 1A2 (Homo sapiens) (UniProt P05177); assay: Cytochrome P450 Family 1 Subfamily A Member 2 (CYP1A2) small molecule antagonists: luciferase reporter qHTS assay (AID 1671199); further: nearly all actives have a fitted effect of over 50% in size; further: potency means the concentration at half of the fitted maximal effect
# In short: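 Read-out is luminescence from luciferin detection reagent (20 min) proportional to CYP1A2 activity; compounds in DMSO preincubated 10 min with enzyme and proluciferin substrate, then NADPH regeneration solution, 1 h, room temperature.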
# [7] = target: Voltage-gated inwardly rectifying potassium channel KCNH2 (Homo sapiens) (UniProt Q12809); assay: Human Ether-a-go-go-Related Gene (hERG) channel small molecule antagonists: fluorescence cell-based qHTS assay (AID 1671200); further: nearly all actives have a fitted effect of over 50% in size; further: potency means the concentration at half of the fitted maximal effect
# In short: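 Thallium flux as potassium surrogate: FluxOR II dye loaded 1 h at room temperature into hERG-expressing U2OS cells, then stimulus buffer added after 10 min. Kinetic 480 nm excitation/540 nm emission read, 2 min.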
# [8] = Caspase-3/7 induction in HepG2 cells by small molecules, qHTS assay (AID 1346978); further: nearly all actives have a fitted effect of over 15% in size; further: potency means the concentration at half of the fitted maximal effect
# In short: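 Wild-type HepG2 cells, 2,000/well, settled 5 hr at 37 C and 5% CO2, then compound-treated for 17 hr; caspase-3/7 activity read by luminescent Caspase-Glo 3/7 after 30 min at room temperature.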
# [9] = Caspase-3/7 induction in CHO-K1 cells by small molecules, qHTS cell viability counter screen (AID 1346979); further: nearly all actives have a fitted effect of over 35% in size; further: potency means the concentration at half of the fitted maximal effect
# In short: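 Cytotoxicity counter screen: CellTiter-Fluor added to compound-treated wild-type CHO-K1 cells at 16 h (37C, 5% CO2), fluorescence measured 1 h later; same wells as caspase-3/7 measurement.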
# [10] = Caspase-3/7 induction in HepG2 cells by small molecules, qHTS cell viability counter screen (AID 1346981); further: nearly all actives have a fitted effect of over 30% in size; further: potency means the concentration at half of the fitted maximal effect
# In short: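 Treatment of HepG2 cells with DMSO-delivered compounds ran 16 hr at 37 C following a 5-hr pre-incubation of 2,000 cells/well. CellTiter-Fluor fluorescence, read after 1 hr, served as the viability measure in a qHTS format.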
# [11] = target: Nuclear receptor subfamily 1 group I member 2 (Rattus norvegicus) (UniProt Q9R1A7); assay: Rat pregnane X receptor (rPXR) activation by small molecules, qHTS assay (AID 1346983); settings: rPXR luciferase reporter cells, One-Glo luminescence, 24 h; max activation: active compounds read high; further: nearly all actives have a fitted effect of over 20% in size
# In short: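 Cell-based rPXR activation assay: rPXR cells, 2,000 per well, rested 5hr at 37 C, then exposed to compounds in DMSO for 24 hr at 37 C. Luciferase activity read by One-Glo luminescence after 30 min at room temperature.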
# [12] = target: Nuclear receptor subfamily 1 group I member 2 (Homo sapiens) (UniProt O75469); assay: CYP3A4 induction through human pregnane X receptor (PXR) by small molecules, qHTS assay (AID 1346984); further: nearly all actives have a fitted effect of over 40% in size; further: potency means the concentration at half of the fitted maximal effect
# In short: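 After 24 h at 37C with compound, DPX-2 cells (HepG2, co-transfected PXR response element and CYP3A4 promoter-luciferase) got 3uM final P450-Glo Luciferin-IPA for 3 h; One-Glo luminescence followed.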
# [13] = target: Nuclear receptor subfamily 1 group I member 2 (Homo sapiens) (UniProt O75469); assay: Human pregnane X receptor (PXR) activation by small molecules, qHTS assay (AID 1346985); further: nearly all actives have a fitted effect of over 40% in size; further: potency means the concentration at half of the fitted maximal effect
# In short: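 DPX-2 cells (HepG2 co-transfected with a PXR response element and a CYP3A4-promoter luciferase construct) were seeded at 2,000 per well, rested 5 hr at 37C, then exposed to DMSO-dissolved compounds for 24 hr. Activation was read as luciferase luminescence.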
# [14] = target: Cytochrome P450 2D6 (Homo sapiens) (UniProt P10635); assay: Cytochrome P450 Family 2 Subfamily D Member 6 (CYP2D6) small molecule antagonists: luciferase reporter qHTS assay (AID 1671196); further: nearly all actives have a fitted effect of over 50% in size; further: potency means the concentration at half of the fitted maximal effect
# In short: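 Chemicals tested for interference with CYP2D6 activity; proluciferin substrate, NADPH regeneration, 1 h at room temperature, luminescent detection.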
# [15] = target: Cytochrome P450 3A4 (Homo sapiens) (UniProt P08684); assay: Cytochrome P450 Family 3 Subfamily A Member 4 (CYP3A4) small molecule antagonists: luciferase reporter qHTS assay (AID 1671201); further: nearly all actives have a fitted effect of over 50% in size; further: potency means the concentration at half of the fitted maximal effect
# In short: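 Recombinant human CYP3A4 converts a proluciferin substrate to luciferin over 1 h at room temperature after NADPH regeneration solution is added (compound preincubated 10 min); detection reagent stops reaction, luminescence read 20 min later as relative units.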
# Chain of Cytochrome P450 1A2 (Homo sapiens) (P05177 whole entry, looked up): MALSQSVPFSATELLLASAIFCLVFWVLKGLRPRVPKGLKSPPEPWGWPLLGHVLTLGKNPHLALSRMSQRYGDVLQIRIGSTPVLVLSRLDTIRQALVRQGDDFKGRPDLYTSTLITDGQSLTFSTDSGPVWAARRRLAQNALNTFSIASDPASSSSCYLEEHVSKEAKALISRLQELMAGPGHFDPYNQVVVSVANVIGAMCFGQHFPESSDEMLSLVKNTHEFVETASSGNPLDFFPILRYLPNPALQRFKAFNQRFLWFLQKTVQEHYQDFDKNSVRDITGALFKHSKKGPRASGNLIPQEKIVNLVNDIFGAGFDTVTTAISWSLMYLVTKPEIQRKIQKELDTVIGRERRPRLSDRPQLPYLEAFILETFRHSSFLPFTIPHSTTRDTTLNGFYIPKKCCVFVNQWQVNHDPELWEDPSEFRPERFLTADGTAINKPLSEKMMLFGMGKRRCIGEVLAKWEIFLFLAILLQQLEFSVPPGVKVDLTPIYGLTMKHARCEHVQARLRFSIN
# Chain of Nuclear receptor subfamily 1 group I member 2 (Rattus norvegicus) (Q9R1A7 whole entry, looked up): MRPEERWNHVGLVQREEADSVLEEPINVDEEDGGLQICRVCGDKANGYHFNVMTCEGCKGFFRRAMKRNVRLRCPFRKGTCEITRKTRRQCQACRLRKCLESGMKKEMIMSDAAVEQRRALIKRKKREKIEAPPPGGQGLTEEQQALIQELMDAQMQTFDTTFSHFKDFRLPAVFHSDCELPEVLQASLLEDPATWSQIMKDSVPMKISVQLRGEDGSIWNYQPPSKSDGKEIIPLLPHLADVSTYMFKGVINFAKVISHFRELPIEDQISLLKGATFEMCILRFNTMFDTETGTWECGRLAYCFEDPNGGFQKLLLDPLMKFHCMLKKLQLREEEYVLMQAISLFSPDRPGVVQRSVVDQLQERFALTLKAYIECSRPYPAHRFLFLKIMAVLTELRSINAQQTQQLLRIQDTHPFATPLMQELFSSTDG
# Chain of Voltage-gated inwardly rectifying potassium channel KCNH2 (Homo sapiens) (Q12809 whole entry, looked up): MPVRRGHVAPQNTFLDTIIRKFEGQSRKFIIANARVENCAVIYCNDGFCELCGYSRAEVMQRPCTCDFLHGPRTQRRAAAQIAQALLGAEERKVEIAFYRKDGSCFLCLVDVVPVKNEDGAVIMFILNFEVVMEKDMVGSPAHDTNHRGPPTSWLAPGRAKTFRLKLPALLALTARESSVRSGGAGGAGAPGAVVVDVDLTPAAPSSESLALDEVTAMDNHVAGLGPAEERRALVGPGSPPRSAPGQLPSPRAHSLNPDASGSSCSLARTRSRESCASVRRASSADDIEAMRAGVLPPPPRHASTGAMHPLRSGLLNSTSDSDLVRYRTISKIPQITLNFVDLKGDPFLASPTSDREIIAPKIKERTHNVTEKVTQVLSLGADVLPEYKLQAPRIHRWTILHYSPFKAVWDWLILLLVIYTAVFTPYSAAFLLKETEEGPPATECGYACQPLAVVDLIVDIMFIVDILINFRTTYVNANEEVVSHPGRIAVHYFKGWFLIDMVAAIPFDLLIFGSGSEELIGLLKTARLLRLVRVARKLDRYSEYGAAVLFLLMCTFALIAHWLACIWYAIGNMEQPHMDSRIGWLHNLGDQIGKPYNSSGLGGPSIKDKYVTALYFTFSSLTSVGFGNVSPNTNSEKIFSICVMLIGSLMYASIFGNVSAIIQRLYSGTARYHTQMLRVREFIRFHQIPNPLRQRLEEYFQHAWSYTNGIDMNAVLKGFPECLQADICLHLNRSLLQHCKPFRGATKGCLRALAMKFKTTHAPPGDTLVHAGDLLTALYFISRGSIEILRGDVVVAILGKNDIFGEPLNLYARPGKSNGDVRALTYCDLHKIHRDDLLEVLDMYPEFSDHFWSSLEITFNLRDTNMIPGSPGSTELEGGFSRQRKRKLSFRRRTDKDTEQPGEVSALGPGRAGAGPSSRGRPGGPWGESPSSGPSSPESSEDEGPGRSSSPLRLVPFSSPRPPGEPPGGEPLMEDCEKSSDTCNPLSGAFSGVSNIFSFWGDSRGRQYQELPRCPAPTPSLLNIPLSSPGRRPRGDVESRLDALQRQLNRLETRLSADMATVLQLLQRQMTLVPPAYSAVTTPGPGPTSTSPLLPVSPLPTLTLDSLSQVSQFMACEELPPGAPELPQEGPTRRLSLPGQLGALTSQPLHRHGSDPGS
# Chain of Cytochrome P450 2C9 (Homo sapiens) (P11712 whole entry, looked up): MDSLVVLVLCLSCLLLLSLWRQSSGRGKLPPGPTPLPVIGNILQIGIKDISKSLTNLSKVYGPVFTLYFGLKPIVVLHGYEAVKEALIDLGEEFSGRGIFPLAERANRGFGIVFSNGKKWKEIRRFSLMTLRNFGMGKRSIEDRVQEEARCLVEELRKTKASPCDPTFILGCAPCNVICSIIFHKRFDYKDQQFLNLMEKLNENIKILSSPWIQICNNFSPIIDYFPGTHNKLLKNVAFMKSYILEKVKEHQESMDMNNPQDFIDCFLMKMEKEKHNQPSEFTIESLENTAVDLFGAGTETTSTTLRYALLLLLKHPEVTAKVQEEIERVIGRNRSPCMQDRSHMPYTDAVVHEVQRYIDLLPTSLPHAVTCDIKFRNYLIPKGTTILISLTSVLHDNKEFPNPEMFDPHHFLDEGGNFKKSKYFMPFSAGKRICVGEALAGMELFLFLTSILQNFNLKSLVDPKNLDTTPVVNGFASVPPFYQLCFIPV
# Chain of Cytochrome P450 3A4 (Homo sapiens) (P08684 whole entry, looked up): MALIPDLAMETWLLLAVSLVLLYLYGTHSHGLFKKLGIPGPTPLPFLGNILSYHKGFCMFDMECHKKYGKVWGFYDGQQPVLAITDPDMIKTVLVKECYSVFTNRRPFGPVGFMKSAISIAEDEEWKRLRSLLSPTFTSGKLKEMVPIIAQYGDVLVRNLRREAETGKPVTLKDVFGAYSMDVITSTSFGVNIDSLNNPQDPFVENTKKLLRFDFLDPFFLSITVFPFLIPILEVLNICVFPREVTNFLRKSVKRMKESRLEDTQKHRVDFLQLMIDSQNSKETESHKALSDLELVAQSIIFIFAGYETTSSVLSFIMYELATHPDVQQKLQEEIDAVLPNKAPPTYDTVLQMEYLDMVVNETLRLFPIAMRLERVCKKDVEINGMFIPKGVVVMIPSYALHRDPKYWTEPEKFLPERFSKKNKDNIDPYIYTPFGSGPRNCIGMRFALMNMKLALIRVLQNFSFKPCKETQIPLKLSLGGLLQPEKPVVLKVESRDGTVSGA
# Chain of Cytochrome P450 2D6 (Homo sapiens) (P10635 whole entry, looked up): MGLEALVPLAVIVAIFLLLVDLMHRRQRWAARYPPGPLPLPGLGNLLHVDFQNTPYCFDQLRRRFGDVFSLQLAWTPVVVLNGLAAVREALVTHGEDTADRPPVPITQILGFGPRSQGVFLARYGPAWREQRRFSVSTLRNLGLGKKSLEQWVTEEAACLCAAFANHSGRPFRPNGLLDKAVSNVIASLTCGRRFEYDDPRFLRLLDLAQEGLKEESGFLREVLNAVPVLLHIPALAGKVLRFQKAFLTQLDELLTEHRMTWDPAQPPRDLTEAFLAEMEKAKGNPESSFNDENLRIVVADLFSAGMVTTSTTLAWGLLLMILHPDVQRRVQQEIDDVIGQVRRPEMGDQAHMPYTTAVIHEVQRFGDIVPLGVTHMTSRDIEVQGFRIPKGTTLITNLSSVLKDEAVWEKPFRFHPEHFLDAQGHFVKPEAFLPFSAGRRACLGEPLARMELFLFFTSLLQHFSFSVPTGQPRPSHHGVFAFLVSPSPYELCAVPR
# Chain of Cytochrome P450 2C19 (Homo sapiens) (P33261 whole entry, looked up): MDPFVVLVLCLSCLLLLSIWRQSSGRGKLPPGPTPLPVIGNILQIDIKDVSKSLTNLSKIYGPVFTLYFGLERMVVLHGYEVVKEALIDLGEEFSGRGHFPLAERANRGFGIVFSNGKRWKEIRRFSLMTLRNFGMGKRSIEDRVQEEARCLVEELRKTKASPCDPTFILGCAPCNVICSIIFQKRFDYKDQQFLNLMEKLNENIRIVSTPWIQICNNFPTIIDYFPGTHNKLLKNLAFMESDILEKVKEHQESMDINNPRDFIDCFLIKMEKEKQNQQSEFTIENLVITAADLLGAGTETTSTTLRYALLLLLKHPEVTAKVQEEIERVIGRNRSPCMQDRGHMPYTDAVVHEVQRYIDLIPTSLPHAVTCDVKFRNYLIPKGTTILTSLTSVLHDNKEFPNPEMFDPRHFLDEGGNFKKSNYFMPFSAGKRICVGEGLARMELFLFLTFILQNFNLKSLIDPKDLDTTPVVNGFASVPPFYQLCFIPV
# Chain of Nuclear receptor subfamily 1 group I member 2 (Homo sapiens) (O75469 whole entry, looked up): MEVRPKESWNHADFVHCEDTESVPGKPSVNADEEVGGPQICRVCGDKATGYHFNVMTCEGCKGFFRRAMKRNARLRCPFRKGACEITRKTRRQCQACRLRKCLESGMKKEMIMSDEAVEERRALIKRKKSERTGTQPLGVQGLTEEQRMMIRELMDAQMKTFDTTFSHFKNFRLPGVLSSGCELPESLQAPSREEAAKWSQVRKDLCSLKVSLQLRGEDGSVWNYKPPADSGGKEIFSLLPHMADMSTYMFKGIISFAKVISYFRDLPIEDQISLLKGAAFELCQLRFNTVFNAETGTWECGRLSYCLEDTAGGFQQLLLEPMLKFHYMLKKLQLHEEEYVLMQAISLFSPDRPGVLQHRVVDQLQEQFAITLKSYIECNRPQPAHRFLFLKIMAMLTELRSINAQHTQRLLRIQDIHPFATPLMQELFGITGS
SMILES,Potency [1],outcome [2],Potency [3],Potency [4],Potency [5],Potency [6],Potency [7],Potency [8],Potency [9],Potency [10],max activation [11],Potency [12],Potency [13],Potency [14],Potency [15]
O=C(/C=C/c1ccc([N+](=O)[O-])cc1)c1ccccc1,61.3 µM (active),inactive,24.4 µM (active),1.59 µM (active),11.3 µM (active),5.04 µM (active),inactive,,,,,,,,
CC(=O)Oc1cccc(O)c1,,inactive,inactive,,inactive,,inactive,inactive,inactive,inactive,-5.99%,inactive,inactive,inactive,
O=C(Nc1ccc(C(=O)O)c(O)c1)c1ccccc1,,inactive,inactive,,,inactive,inactive,inactive,inactive,inactive,-2.23%,inactive,inactive,15.5 µM (active),
COc1ccc(-n2nc(C(F)F)cc2-c2ccc(S(C)=O)cc2)cc1 (stereo unspecified),inactive,inactive,30.6 µM (active),2 µM (active),31.7 µM (active),31.7 µM (active),inactive,inactive,,inactive,,,,,31.7 µM (active)
O=C1OC(=O)c2c(Br)c(Br)c(Br)c(Br)c21,inactive,inactive,,inactive,inactive,inactive,inactive,,inactive,inactive,,,,inactive,inactive
CCCCCCCC(=O)Oc1c(Br)cc(C#N)cc1Br,inactive,inactive,,35.5 µM (active),39.8 µM (active),12.6 µM (active),,inactive,,,,,,,inactive
Cc1ccc2c(c1[N+](=O)[O-])C(=O)c1ccccc1C2=O,3.78 µM (active),inactive,1.9 µM (active),inactive,inactive,4.93 µM (active),inactive,5.99 µM (active),,3 µM (active),,,,inactive,15.6 µM (active)
CN(C)CC/C=C1\c2ccccc2Sc2ccc(Cl)cc21,29.8 µM (active),inactive,,,inactive,7.23 µM (active),3.01 µM (active),,,,3.57%,,,2.75 µM (active),
O=S(=O)(O)CO,,inactive,inactive,35.1 µM (active),inactive,31.3 µM (active),inactive,inactive,inactive,inactive,,,,inactive,inactive
COc1cc(NCc2ccc3nc(N)nc(N)c3c2C)cc(OC)c1OC,,inactive,inactive,9.77 µM (active),15.5 µM (active),7.76 µM (active),inactive,inactive,26.6 µM (active),26.6 µM (active),-10.1%,inactive,inactive,13.8 µM (active),
CC(C)(O)c1coc(S(=O)(=O)NC(=O)Nc2c3c(cc4c2CCC4)CCC3)c1,,inactive,inactive,35.6 µM (active),25.2 µM (active),17.8 µM (active),inactive,inactive,inactive,inactive,,,,inactive,22.4 µM (active)
CCN(CC)CCOc1ccccc1C(=O)CCc1ccccc1,,inactive,26.6 µM (active),inactive,inactive,7.76 µM (active),3.38 µM (active),inactive,inactive,inactive,4.09%,14.1 µM (active),15.8 µM (active),0.692 µM (active),
CC(C)COC(=O)c1ccc(O)cc1,inactive,inactive,,3.17 µM (active),25.2 µM (active),2.82 µM (active),inactive,inactive,,inactive,,,,,inactive
Cc1ccc2nc(N)[nH]c(=O)c2c1Sc1ccncc1,inactive,inactive,inactive,1.55 µM (active),5.49 µM (active),2.88 µM (active),inactive,inactive,,,-1.84%,,,15.5 µM (active),
COc1ccc2nc(S(=O)Cc3ncc(C)c(OC)c3C)[nH]c2c1 (stereo unspecified),,inactive,53.8 µM (active) and 26.6 µM (active),5.57 µM (active) and 11 µM (active),31.3 µM (active) and 13.8 µM (active),8.83 µM (active) and 15.5 µM (active),inactive,inactive,67.8 µM (active),inactive,,,,5.57 µM (active) and 17.4 µM (active),
CCSC(=O)N(CC)CC,,inactive,inactive,inactive,inactive,,inactive,inactive,inactive,inactive,,,,inactive,inactive
